{
  "source": "PubChem BioAssay (Tox21)",
  "note": "Where “and” joins values, the source holds several entries; their conditions need not be identical. Equal entries are not always repeated. Inconclusive results are not listed. A call without a number means that no potency is given here. Where a structure was tested more than once in an assay, its records may differ in their call. Calls of active or inactive are those of the source. The call rests on the fitted dose curve; in most records, active means well fitted curve in the direction sought with a large enough effect in the repeat runs; inconclusive means weak or mixed curves; inactive means no such curve, though single readings can be large; an effect the other way counts as inactive or inconclusive. Potency means the concentration at half of the fitted maximal effect.",
  "data": [
    {"test_system": "not listed separately", "assay": "qHTS assay to identify small molecule antagonists of the estrogen related receptor (ERR) signaling pathway from Tox21 library - cell viability counter screen (AID 1224834); further: nearly all actives have a fitted effect of over 30% in size", "conditions": "ERR reporter cells viability, CellTiter-Fluor, 17.5 h; series mostly up to 92.4 µM; viability change, negative = cytotoxic: at the top concentration", "method_in_brief": "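Seeded ERR cells were rested 6 h at 37 C/5% CO2 before compounds, positive and negative controls or DMSO were added. Incubation continued for 17.5 h, and viability was then quantified by CellTiter-Fluor fluorescence.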", "values": [
      {"smiles": "CCCCCc1cc(O)cc(O)c1", "Potency": "54.5 µM (active)"},
      {"smiles": "CC(C)=CC1C(C(=O)OCc2coc(Cc3ccccc3)c2)C1(C)C", "note": "(stereo not given)", "Potency": "inactive"},
      {"smiles": "C#CCOS(=O)OC1CCCCC1Oc1ccc(C(C)(C)C)cc1", "note": "(stereo not given)", "Potency": "4.33 µM (active)"},
      {"smiles": "CC(O)CCO", "note": "(stereo not given)", "Potency": "inactive"},
      {"smiles": "NC(=S)Nc1ccccc1", "Potency": "22 µM (active) and inactive"},
      {"smiles": "C1=Cc2cccc3cccc1c23", "Potency": "inactive"},
      {"smiles": "Clc1nc(Cl)nc(Cl)n1", "Potency": "inactive"},
      {"smiles": "COc1ccc(C(CN(C)C)C2(O)CCCCC2)cc1", "note": "(stereo not given)", "Potency": "inactive"},
      {"smiles": "CCCCN(CC)c1c([N+](=O)[O-])cc(C(F)(F)F)cc1[N+](=O)[O-]", "Potency": "inactive"},
      {"smiles": "S=C1NCCN1", "Potency": "inactive"},
      {"smiles": "CCOC(=S)S", "Potency": "inactive"},
      {"smiles": "Cc1ccc2c(c1N)C(=O)c1ccccc1C2=O", "Potency": "30.3 µM (active)"},
      {"smiles": "CC(C)(C)c1ccccc1O", "Potency": "inactive"},
      {"smiles": "O=C(Nc1ccc(Br)cc1)c1cc(Br)cc(Br)c1O", "Potency": "inactive and 19.3 µM (active) and 10.6 µM (active)"},
      {"smiles": "c1ccc(NNc2ccccc2)cc1", "Potency": "inactive"},
      {"smiles": "ClC1C(Cl)C(Cl)C(Cl)C(Cl)C1Cl", "note": "(stereo not given)", "Potency": "inactive"},
      {"smiles": "CCC(C)c1cc([N+](=O)[O-])cc([N+](=O)[O-])c1O", "note": "(stereo not given)", "Potency": "inactive and 19.3 µM (active)"},
      {"smiles": "O=C(O)CC[N+](=O)[O-]", "Potency": "inactive"},
      {"smiles": "CC(C)c1ccc(CO)cc1", "Potency": "inactive"},
      {"smiles": "CCN(CC)C(=O)/C(Cl)=C(\\C)OP(=O)(OC)OC", "Potency": "inactive"},
      {"smiles": "O=[N+]([O-])c1c(Cl)c(Cl)c(Cl)c(Cl)c1Cl", "Potency": "inactive"},
      {"smiles": "C[C@]12CCC(=O)C[C@@H]1CC[C@@H]1[C@@H]2CC[C@]2(C)[C@@H](O)CC[C@@H]12", "Potency": "48 µM (active) and inactive"},
      {"smiles": "c1ccc(P(c2ccccc2)c2ccccc2)cc1", "Potency": "inactive"},
      {"smiles": "CN(C)c1ccc(C(=O)c2ccc(N(C)C)cc2)cc1", "Potency": "inactive and 9.69 µM (active)"},
      {"smiles": "O=C(CCl)c1ccccc1", "Potency": "inactive"},
      {"smiles": "COc1ccc(C=O)cc1", "Potency": "inactive"},
      {"smiles": "O=C(NC(=O)c1c(F)cccc1F)Nc1ccc(Cl)cc1", "Potency": "inactive"},
      {"smiles": "CCCCC(CC)COC(=O)Cl", "note": "(stereo not given)", "Potency": "inactive"},
      {"smiles": "Oc1cc(Cl)ccc1Oc1ccc(Cl)cc1Cl", "Potency": "24.9 µM (active) and 29.8 µM (active)"},
      {"smiles": "CC(C)NC(C)C", "Potency": "inactive"},
      {"smiles": "N[C@@H](Cc1ccc(N(CCCl)CCCl)cc1)C(=O)O", "Potency": "inactive"}
    ]},
    {"biological_target": "Luciferin 4-monooxygenase (Photinus pyralis) (UniProt P08659)", "sequence (P08659 whole entry, looked up)": "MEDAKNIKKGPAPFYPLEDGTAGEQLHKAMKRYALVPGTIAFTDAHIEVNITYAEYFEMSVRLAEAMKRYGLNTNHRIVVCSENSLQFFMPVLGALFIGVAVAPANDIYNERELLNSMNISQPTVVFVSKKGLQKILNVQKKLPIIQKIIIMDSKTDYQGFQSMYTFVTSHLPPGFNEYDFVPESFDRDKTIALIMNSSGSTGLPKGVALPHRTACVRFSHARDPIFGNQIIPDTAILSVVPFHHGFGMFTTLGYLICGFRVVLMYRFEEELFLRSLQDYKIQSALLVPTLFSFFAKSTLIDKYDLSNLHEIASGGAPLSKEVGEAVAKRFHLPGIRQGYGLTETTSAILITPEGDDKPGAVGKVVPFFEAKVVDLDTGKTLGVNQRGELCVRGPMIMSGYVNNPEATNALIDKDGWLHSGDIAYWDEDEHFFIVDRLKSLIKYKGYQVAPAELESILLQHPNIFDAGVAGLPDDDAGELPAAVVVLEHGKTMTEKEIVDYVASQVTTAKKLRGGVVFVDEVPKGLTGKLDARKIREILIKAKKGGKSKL", "assay": "qHTS assay to identify small molecule inhibitors of firefly luciferase (AID 1224835); further: nearly all actives have a fitted effect of over 25% in size", "conditions": "purified P. pyralis luciferase, luminescence inhibition; series mostly up to 115 µM; activity change, negative = inhibition: at the top concentration", "method_in_brief": "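Quantitative HTS format; KM concentrations of both substrates. Purified P. pyralis FLuc activity quantified from luminescence images.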", "values": [
      {"smiles": "CCCCCc1cc(O)cc(O)c1", "Potency": "63.6 µM (active) and 39.9 µM (active)"},
      {"smiles": "CC(C)=CC1C(C(=O)OCc2coc(Cc3ccccc3)c2)C1(C)C", "note": "(stereo not given)", "Potency": "inactive"},
      {"smiles": "CC(O)CCO", "note": "(stereo not given)", "Potency": "inactive"},
      {"smiles": "NC(=S)Nc1ccccc1", "activity change, negative = inhibition": "0.81% (inactive)"},
      {"smiles": "C1=Cc2cccc3cccc1c23", "Potency": "inactive"},
      {"smiles": "COc1ccc(C(CN(C)C)C2(O)CCCCC2)cc1", "note": "(stereo not given)", "Potency": "inactive"},
      {"smiles": "CCCCN(CC)c1c([N+](=O)[O-])cc(C(F)(F)F)cc1[N+](=O)[O-]", "Potency": "inactive"},
      {"smiles": "Cc1ccc2c(c1N)C(=O)c1ccccc1C2=O", "Potency": "3.95 µM (active) and 5.64 µM (active)"},
      {"smiles": "CC(C)(C)c1ccccc1O", "activity change, negative = inhibition": "-6.31% (inactive)"},
      {"smiles": "NNC(=S)NN", "Potency": "inactive"},
      {"smiles": "O=C(Nc1ccc(Br)cc1)c1cc(Br)cc(Br)c1O", "Potency": "3.98 µM (active) and 5.03 µM (active) and 6.92 µM (active)"},
      {"smiles": "CCOCN(C(=O)CCl)c1c(C)cccc1CC", "Potency": "inactive"},
      {"smiles": "O=P(Oc1ccccc1)(Oc1ccccc1)Oc1ccccc1", "Potency": "inactive"},
      {"smiles": "c1ccc(NNc2ccccc2)cc1", "Potency": "25.4 µM (active) and 17.8 µM (active)"},
      {"smiles": "CCc1cccc(CC)c1N(COC)C(=O)CCl", "Potency": "inactive"},
      {"smiles": "ClC1C(Cl)C(Cl)C(Cl)C(Cl)C1Cl", "note": "(stereo not given)", "Potency": "inactive"},
      {"smiles": "CCC(C)c1cc([N+](=O)[O-])cc([N+](=O)[O-])c1O", "note": "(stereo not given)", "activity change, negative = inhibition": "0.89% (inactive)"},
      {"smiles": "O=C(O)CC[N+](=O)[O-]", "Potency": "inactive"},
      {"smiles": "CC(C)c1ccc(CO)cc1", "Potency": "inactive"},
      {"smiles": "CCN(CC)C(=O)/C(Cl)=C(\\C)OP(=O)(OC)OC", "Potency": "inactive"},
      {"smiles": "O=[N+]([O-])c1c(Cl)c(Cl)c(Cl)c(Cl)c1Cl", "Potency": "inactive"},
      {"smiles": "c1ccc(P(c2ccccc2)c2ccccc2)cc1", "Potency": "inactive"},
      {"smiles": "CN(C)c1ccc(C(=O)c2ccc(N(C)C)cc2)cc1", "Potency": "35.2 µM (active) and 10 µM (active)"},
      {"smiles": "c1cc(OCC2CO2)ccc1Cc1ccc(OCC2CO2)cc1", "note": "(stereo not given)", "Potency": "inactive"},
      {"smiles": "Cc1ccc(N)c(N)c1", "Potency": "15.9 µM (active) and 2.52 µM (active)"},
      {"smiles": "O=C(CCl)c1ccccc1", "Potency": "inactive"},
      {"smiles": "COc1ccc(C=O)cc1", "Potency": "inactive"},
      {"smiles": "O=C(NC(=O)c1c(F)cccc1F)Nc1ccc(Cl)cc1", "Potency": "inactive"},
      {"smiles": "CCCCC(CC)COC(=O)Cl", "note": "(stereo not given)", "activity change, negative = inhibition": "-1.89% (inactive)"},
      {"smiles": "Oc1cc(Cl)ccc1Oc1ccc(Cl)cc1Cl", "Potency": "inactive"},
      {"smiles": "CC(C)NC(C)C", "Potency": "inactive"}
    ]},
    {"test_system": "not listed separately", "assay": "qHTS assay to identify small molecule agonists of the constitutive androstane receptor (CAR) signaling pathway - cell viability counter screen (AID 1224836); further: nearly all actives have a fitted effect of over 45% in size", "conditions": "HepG2-CYP2B6-hCAR viability, CellTiter-Fluor, 23 h, PK11195 added to every well; series mostly up to 92.4 µM; viability change, negative = cytotoxic: at the top concentration", "method_in_brief": "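Cells were seeded and incubated 4 hrs. Compounds were added across 15 concentrations together with PK11195 at 0.75 uM final. Plates were incubated 23 hrs at 37 C. CellTiter-Fluor was added and fluorescence measured.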", "values": [
      {"smiles": "CCCCCc1cc(O)cc(O)c1", "viability change, negative = cytotoxic": "-1.78% (inactive)"},
      {"smiles": "CC(C)=CC1C(C(=O)OCc2coc(Cc3ccccc3)c2)C1(C)C", "note": "(stereo not given)", "Potency": "inactive"},
      {"smiles": "CC(O)CCO", "note": "(stereo not given)", "Potency": "inactive"},
      {"smiles": "NC(=S)Nc1ccccc1", "viability change, negative = cytotoxic": "-13.6% (inactive)"},
      {"smiles": "C1=Cc2cccc3cccc1c23", "Potency": "inactive"},
      {"smiles": "Clc1nc(Cl)nc(Cl)n1", "Potency": "inactive"},
      {"smiles": "COc1ccc(C(CN(C)C)C2(O)CCCCC2)cc1", "note": "(stereo not given)", "Potency": "inactive"},
      {"smiles": "CCCCN(CC)c1c([N+](=O)[O-])cc(C(F)(F)F)cc1[N+](=O)[O-]", "Potency": "inactive"},
      {"smiles": "S=C1NCCN1", "Potency": "inactive"},
      {"smiles": "CCOC(=S)S", "viability change, negative = cytotoxic": "-21.1% (inactive)"},
      {"smiles": "COP(=S)(OC)Oc1ccc([N+](=O)[O-])cc1", "Potency": "inactive"},
      {"smiles": "CC(C)(C)c1ccccc1O", "Potency": "inactive"},
      {"smiles": "NNC(=S)NN", "Potency": "inactive"},
      {"smiles": "O=C(Nc1ccc(Br)cc1)c1cc(Br)cc(Br)c1O", "Potency": "27.2 µM (active) and 16.8 µM (active)"},
      {"smiles": "CCOCN(C(=O)CCl)c1c(C)cccc1CC", "Potency": "inactive"},
      {"smiles": "O=P(Oc1ccccc1)(Oc1ccccc1)Oc1ccccc1", "Potency": "inactive"},
      {"smiles": "c1ccc(NNc2ccccc2)cc1", "Potency": "inactive"},
      {"smiles": "CCc1cccc(CC)c1N(COC)C(=O)CCl", "Potency": "inactive"},
      {"smiles": "ClC1C(Cl)C(Cl)C(Cl)C(Cl)C1Cl", "note": "(stereo not given)", "Potency": "inactive"},
      {"smiles": "O=C(O)CC[N+](=O)[O-]", "Potency": "inactive"},
      {"smiles": "CC(C)c1ccc(CO)cc1", "Potency": "inactive"},
      {"smiles": "CCN(CC)C(=O)/C(Cl)=C(\\C)OP(=O)(OC)OC", "Potency": "inactive"},
      {"smiles": "O=[N+]([O-])c1c(Cl)c(Cl)c(Cl)c(Cl)c1Cl", "Potency": "inactive"},
      {"smiles": "C[C@]12CCC(=O)C[C@@H]1CC[C@@H]1[C@@H]2CC[C@]2(C)[C@@H](O)CC[C@@H]12", "viability change, negative = cytotoxic": "5.04% [at 42.5 µM] (inactive)"},
      {"smiles": "c1ccc(P(c2ccccc2)c2ccccc2)cc1", "Potency": "inactive"},
      {"smiles": "c1cc(OCC2CO2)ccc1Cc1ccc(OCC2CO2)cc1", "note": "(stereo not given)", "Potency": "inactive"},
      {"smiles": "Cc1ccc(N)c(N)c1", "Potency": "inactive"},
      {"smiles": "O=C(CCl)c1ccccc1", "Potency": "inactive"},
      {"smiles": "COc1ccc(C=O)cc1", "Potency": "inactive"},
      {"smiles": "O=C(NC(=O)c1c(F)cccc1F)Nc1ccc(Cl)cc1", "Potency": "inactive"},
      {"smiles": "CCCCC(CC)COC(=O)Cl", "note": "(stereo not given)", "Potency": "inactive"},
      {"smiles": "CC(C)NC(C)C", "Potency": "inactive"},
      {"smiles": "N[C@@H](Cc1ccc(N(CCCl)CCCl)cc1)C(=O)O", "Potency": "inactive"}
    ]}
  ]
}
